Data reported in PubChem BioAssay AID588458 (Sanford-Burnham Center for Chemical Genomics, 2011).
About 3,000 (0.83%) of roughly 360,000 compounds were called active. This excerpt belongs to a sample that is enriched for actives. A number with no mark means an inactive call. Cut-off read from the data, not from the text of the source: active = inhibition above about 50%; inactive = the rest.

The molecules below were run against DNA (cytosine-5)-methyltransferase 1 (Homo sapiens) (UniProt P26358) (assay: inhibition of DNA methyltransferase DNMT1 – biochemical, molecular beacon, fluorescence, HinP1I cleavage, uHTS, primary screen (AID 588458)). Details: at 10 µM, active compounds read high.
DNA (cytosine-5)-methyltransferase 1 (Homo sapiens), sequence (P26358 504-1616 limits assumed): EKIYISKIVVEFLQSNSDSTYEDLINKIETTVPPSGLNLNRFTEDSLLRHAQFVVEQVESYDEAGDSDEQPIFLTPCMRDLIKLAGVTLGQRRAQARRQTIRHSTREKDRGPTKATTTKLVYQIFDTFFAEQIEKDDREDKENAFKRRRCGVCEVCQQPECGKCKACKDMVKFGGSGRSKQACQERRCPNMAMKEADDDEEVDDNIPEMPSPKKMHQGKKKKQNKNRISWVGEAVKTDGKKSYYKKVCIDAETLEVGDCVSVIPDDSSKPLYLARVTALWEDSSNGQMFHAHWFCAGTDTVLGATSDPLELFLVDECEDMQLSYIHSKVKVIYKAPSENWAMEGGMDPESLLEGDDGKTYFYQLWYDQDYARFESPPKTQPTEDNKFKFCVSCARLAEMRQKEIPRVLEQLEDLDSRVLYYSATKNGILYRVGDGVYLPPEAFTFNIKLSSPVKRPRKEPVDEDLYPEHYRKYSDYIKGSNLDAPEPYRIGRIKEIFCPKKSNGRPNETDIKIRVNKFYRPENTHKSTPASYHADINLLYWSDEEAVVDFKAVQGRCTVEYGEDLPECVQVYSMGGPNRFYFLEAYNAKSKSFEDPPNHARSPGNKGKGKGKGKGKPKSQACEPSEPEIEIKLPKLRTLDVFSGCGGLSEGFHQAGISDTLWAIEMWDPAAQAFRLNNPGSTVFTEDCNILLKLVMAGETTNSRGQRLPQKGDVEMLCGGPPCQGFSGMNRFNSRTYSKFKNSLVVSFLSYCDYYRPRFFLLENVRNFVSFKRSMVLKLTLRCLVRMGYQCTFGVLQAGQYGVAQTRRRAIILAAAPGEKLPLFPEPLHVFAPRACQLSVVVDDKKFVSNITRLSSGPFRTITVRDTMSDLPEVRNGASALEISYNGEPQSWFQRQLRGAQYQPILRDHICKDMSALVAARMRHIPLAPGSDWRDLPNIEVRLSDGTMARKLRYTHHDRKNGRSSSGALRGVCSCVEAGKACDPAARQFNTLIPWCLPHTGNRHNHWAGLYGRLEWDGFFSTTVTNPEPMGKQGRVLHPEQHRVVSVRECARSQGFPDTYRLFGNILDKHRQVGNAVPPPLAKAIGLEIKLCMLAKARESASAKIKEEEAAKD

Row | Compound | inhibition (reported as % activation of signal)
1 | N#Cc1cc([N+](=O)[O-])ccc1NCC1CCCO1 (stereo unspecified) | 0.79%
2 | CCCNC(=O)C(=O)Nc1cc2c3c(c1)CCC(=O)N3CCC2 | -0.17%
3 | CCCNC(=O)c1cc(C2CCCN(C(=O)c3ccc4c(c3)CCO4)C2)on1 (stereo unspecified) | -0.91%
4 | CCC(=O)Nc1ccc(-c2ccc(N3CCCCC3)nn2)cc1 | -8.26%
5 | COC(=O)c1ccc(C2NC(=O)NC(C)=C2C(=O)N(C)C)cc1 (stereo unspecified) | 0.97%
6 | CN(Cc1ccccc1)C(=O)COC(=O)c1ccccc1Nc1ccccc1 | -16.6%
7 | Cc1ccc(C(C(=O)NCC2CCCO2)N(C(=O)c2snc(C(N)=O)c2N)c2ccc(C(C)C)cc2)o1 (stereo unspecified) | 0.65%
8 | COc1cccc(-c2cc3nc(NCc4ccccc4OC)n(C)c(=O)c3s2)c1 | -11.8%
9 | Cc1ccc(/C=C/C(=O)OCC(=O)Nc2cccnc2Cl)cc1 | 0.14%
10 | Cc1ccc2nc(-c3ccco3)c(Cc3cccc(Cl)c3)n2c1 | -0.88%
11 | Cc1ccc(NC(=O)c2cnc(SCC(=O)NCC3CCCO3)n(C)c2=O)cc1 (stereo unspecified) | -0.68%
12 | O=C(CCC(=O)N/N=C/c1ccc(Br)o1)N/N=C/c1ccc(Br)o1 | 17%
13 | COc1ccc(Cc2nnc(NC(=O)Cc3cccs3)s2)cc1 | 113% (active)
14 | Cc1cc(C(=O)OCC(=O)NCc2ccco2)c(C)n1-c1ccccc1 | 55.9% (active)
15 | CN(C)CC(C)(C)CNC(=O)c1cc(Br)cc(Br)c1O | -5.18%
16 | CC1CN(C(=O)c2cccc(NS(=O)(=O)c3ccc(Br)cc3)c2)CC(C)O1 (stereo unspecified) | 6.97%
17 | Cc1cc(C)c(-c2csc(NC(=O)CCCc3nc4ccccc4c(=O)[nH]3)n2)c(C)c1 | -5%
18 | CCCN1Cc2cccc(C(=O)NCc3ccccc3)c2C1=O | 0.1%
19 | CC1(C)Cc2nc3sc4c(SCC(=O)NC(c5ccccc5)c5ccccc5)ncnc4c3cc2CO1 | 50% (active)
20 | COc1ccc(CNC(=O)C(NS(=O)(=O)c2cccc3nsnc23)C(C)C)cc1 (stereo unspecified) | 2.57%
21 | O=C(COC(=O)c1ccccc1O)NCc1ccco1 | 50%
22 | O=C(CCC1CCCN(C(=O)c2ccc(F)c(F)c2)C1)N1CCN(c2ccccn2)CC1 (stereo unspecified) | 3.2%
23 | COCCNC(=O)CCCn1c(=O)c2ccccc2n(Cc2cccc([N+](=O)[O-])c2)c1=O | -1.32%

Row | Compound | inhibition (reported as % activation of signal)
24 | CC(C)(C)n1nnc(CCc2nnn(C(C)(C)C)n2)n1 | 0.1%
25 | CC1=C(C(=O)N2CCOCC2)CC(CC(=O)NCc2cccs2)C(=O)N1CCCN1CCCC1=O (stereo unspecified) | 6.83%
26 | O=C(c1ccco1)N1CCN(C(=O)C2CCCN(S(=O)(=O)c3cccc4nsnc34)C2)CC1 (stereo unspecified) | 0.5%
27 | CC(C)(C)NC(=O)CSC(=Nc1ccccc1F)NC#N | 52.8% (active)
28 | COc1cc(C)c(C(C)C)cc1S(=O)(=O)n1ccnc1 | 27.6%
29 | COc1cc(NS(=O)(=O)c2ccc(N/C=C(\C=O)c3nc4cc(Cl)ccc4o3)cc2)nc(OC)n1 | -2.63%
30 | CCc1nn(-c2cc(Oc3cccc4ccccc34)nc(-c3ccccc3)n2)c(N)c1C#N | 56.2% (active)
31 | Cc1c(-c2ccccc2)n[nH]c1C(=O)N=Nc1c(O)[nH]c2ccccc12 | 47.8%
32 | COc1ccc(NCc2nnc(SCc3ccccc3)n2-c2ccc(OC)cc2)cc1 | -3.05%
33 | Cc1cccc(C)c1NC(=O)C1(C)c2cccc[n+]2CC(=O)N1Cc1cccs1 (stereo unspecified) | -3.99%
34 | Cn1c(=O)c2[nH]c(NCC3CCCO3)nc2n(-c2ccccc2)c1=O (stereo unspecified) | 3.06%
35 | COc1ccc2[nH]c(=O)c(-c3noc(-c4ccc(F)cc4)n3)cc2c1 | 95.2% (active)
36 | O=C(NNc1c2ccccc2nc2ccccc12)c1cc2ccccc2cc1O | -19.2%
37 | c1coc(-c2nc3nc4ccccc4n3nc2-c2ccco2)c1 | 86.2% (active)
38 | Cc1ccc2c(c1)N(CC(=O)N1CCC(C)CC1)C(=O)c1cccnc1O2 | -0.74%
39 | Cc1c(C(=O)NCc2ccc(C#N)cc2)sc(=O)n1Cc1ccc(C(=O)N(C)C)cc1 | 4.99%
40 | CCN1C(=O)c2cccc3c(N)ccc1c23 | 51.2% (active)
41 | Cc1ccccc1NC(=O)CN1C(=O)N/C(=C\c2cccn2-c2cccc(C(=O)O)c2)C1=O | 92.6% (active)
42 | CCN(C(=O)CSc1nc2ccccc2n1CC)C1CCS(=O)(=O)C1 (stereo unspecified) | 0.17%
43 | CC1(C(=O)NS(=O)(=O)c2ccccc2)CCN1C(=O)Cc1ccc(-c2ccccc2)cc1 (stereo unspecified) | 3.68%
44 | Oc1ccc2ccc3cccc[n+]3c2c1 | 59% (active)
45 | O=C(NCCc1ccc(F)cc1)c1ccc(S(=O)(=O)N2CCCCC2)cc1 | -2.12%
46 | COc1ccc(/C=C/C(=O)c2c(O)cc(OC)cc2OC)cc1 | -2.91%

Row | Compound | inhibition (reported as % activation of signal)
47 | COc1ccc(S(=O)(=O)N2CCOC2CNC(=O)C(=O)NCc2ccncc2)cc1OC (stereo unspecified) | -1.09%
48 | COc1cccc(NC(=O)CN(C)C(=O)c2cc(C3CC3)nn2-c2ccccc2)c1 | -5.25%
49 | CC1(C)CC(=O)C(C2c3ccccc3S(=O)(=O)c3ccccc32)C(=O)C1 | 1.21%
50 | COc1ccccc1-n1nnnc1S(=O)(=O)Cc1ccc(Cl)cc1 | 22%
51 | NC(=S)NN=Cc1ccc(OC(=O)COc2cc(Cl)c(Cl)cc2Cl)cn1 | -3.17%
52 | Cc1ccccc1NC(=O)Cn1c(=O)n(CC2CCCO2)c(=O)c2ccccc21 (stereo unspecified) | 1.1%
53 | CCN1C(=O)c2cccc3c(S(=O)(=O)Nc4ccccc4O)ccc1c23 | -3.81%
54 | Nc1cccc(-c2cncc(N3CCN(Cc4ccccn4)CC3)n2)c1 | -1.68%
55 | CC(C)(C)NC(=O)CSc1nnc(NC(=O)CCc2ccccc2)s1 | -0.32%
56 | CSc1nc(-c2ccco2)nn1C(=O)c1ccccc1Cl | 4.2%
57 | CCCn1nnnc1NCc1ccc(CC)cc1 | 0.45%
58 | CC(=O)Nc1ccc(NC(=O)C2CCCN2S(=O)(=O)c2cccc(C(F)(F)F)c2)cc1 (stereo unspecified) | -0.75%
59 | Cc1ccc2nc(SC(C)C(=O)NCc3ccco3)[nH]c2c1 (stereo unspecified) | -2.41%
60 | N#CCC(=O)Nc1ccc(C(=O)OCC(=O)Nc2sc3c(c2C#N)CCCC3)cc1 | -11.8%
61 | O=C(COC(=O)c1cnc(Cl)c(Cl)c1)NCc1ccco1 | 30.3%
62 | CC1CCCN(Cc2nc3c(c(=O)n(C)c(=O)n3C)n2CC(=O)c2ccccc2)C1 (stereo unspecified) | -2.35%
63 | CC1(C(=O)NCc2ccc(F)c(F)c2)Cc2c(-c3ccc4c(c3)OCO4)ccnc2O1 (stereo unspecified) | -0.89%
64 | O=C(CO/N=C/c1ccccc1O)NNC(=O)c1ccccc1Cl | -2.54%
65 | CCOC(=O)c1ccn(S(=O)(=O)c2ccc(C)cc2)c1-c1ccccc1 | 0.08%
66 | CC(=O)NCCc1ccc(S(=O)(=O)N(C)C2CCS(=O)(=O)C2)cc1 (stereo unspecified) | 0.81%
67 | CCc1nc2c(OCCOc3ccc(F)cc3)cccn2c1N(C)C(=O)c1ccccc1F | -4.23%
68 | Cc1ccc(CNC(=O)CSc2nnc3c(n2)[nH]c2ccc(F)cc23)cc1 | 57.3% (active)
69 | Cc1nnc(N/N=C/c2cccs2)[nH]c1=O | 56% (active)

Row | Compound | inhibition (reported as % activation of signal)
70 | O=S(=O)(Nc1ccc2[nH]ncc2c1)c1ccccc1Cl | -2.94%
71 | CC1CCN(C(=O)COC(=O)CCC(=O)c2cccs2)CC1 | 0.68%
72 | Cc1ccc(/C=C/C(=O)Nc2ccc([N+](=O)[O-])c(NC(=O)/C=C/c3ccc(C)o3)c2)o1 | 86.1% (active)
73 | O=C(CN1CCOCC1)N/N=C/c1ccc(-c2ccc(Br)cc2)o1 | -2.15%
74 | Cc1ccn2c(c1)nc(=O)c1cc(S(=O)(=O)N3CCC(C)CC3)ccc12 | 2.87%
75 | CCc1nnc(NC(=O)c2ccco2)s1 | 4.22%
76 | CC1CCN(C2=NC(=O)/C(=C/c3cn[nH]c3-c3ccccc3)S2)CC1 | -3.21%
77 | Cc1ccc(-n2c(=O)cc(N3CCN(Cc4ccccc4)CC3)[nH]c2=O)cc1 | -5.41%
78 | C[C@H]([C@@H](O)[C@@H](O)[C@@H](C)C(C)(C)C)[C@H]1CC[C@H]2C3CC[C@H]4C[C@H](OS(=O)(=O)O)[C@@H](OS(=O)(=O)O)C[C@]4(C)[C@H]3CC[C@]12C (stereo partly specified) | 46.8%
79 | O=C(NCc1ccncc1)C1CCCN(S(=O)(=O)c2ccc(Br)cc2)C1 (stereo unspecified) | -0.42%
80 | Nc1c(C(=O)O)cnn1-c1ccccc1 | -0.06%
81 | COc1cc(/C(=C/c2ccccc2)c2ccccc2)c2c(c1)oc1ccccc12 | 10.2%
82 | CC(=O)Nc1ccc(Nc2c3ccccc3nc3ccccc23)cc1 | 57.2% (active)
83 | CCOc1ccc(C(=O)Nc2cc(Cl)ccc2-n2cncn2)cc1OC | 0.02%
84 | C#Cc1ccc(NC(=O)C2(C)CCN2C(=O)Cc2ccc(-c3ccccc3)cc2)cc1 (stereo unspecified) | -17.3%
85 | NC(CSC(c1ccccc1)(c1ccccc1)c1ccc(-c2ccccc2)cc1)C(=O)O (stereo unspecified) | 89% (active)
86 | Clc1cc(NC2CCCCC2)ncn1 | 1.17%
87 | O=C(Nc1cccc2cccnc12)c1ccc2sc([C@H]3C[C@H](O)[C@@H](CO)O3)nc2c1 | -5.28%
88 | COc1ccc(C)cc1NC(=O)CCCN1C(=O)NC(C)(C)C1=O | 2.66%
89 | O=C(COC(=O)CSc1nnc(-c2ccc(Cl)cc2)o1)Nc1cc(Cl)cc(Cl)c1 | 3.58%
90 | Cc1cc2nc(-c3ccco3)c(Cc3cccc(F)c3)n2c(C)c1Br | 56.4% (active)
91 | CCn1ccnc1CNC(=O)CC1C(=O)NCCN1Cc1ccc(F)cc1Cl (stereo unspecified) | -0.81%
